Screening results: PubChem BioAssay, Broad Institute
Not all results are given here.
aSyn UTR act = Activators via SNCA 5'UTR binding, MLPCN; alpha-synuclein 5'UTR reporter, activators screen; activity score, % (tested at 7.5 µM), hits read low; hit rate 7.1% among 300,000; AID 1814; in the data active = activity score below about -60%
Active calls of the source: *.

SMILES	aSyn UTR act
O=c1c2cc(-c3ccccc3)sc2ncn1-n1cccc1	-255*
Nc1cc(Cl)ccc1C(=O)OCC(=O)N1CCCC1	-69*
Nc1ccc(CCc2nc3ccccc3o2)cc1	-126*
COCCC1CCCCN1C(=O)c1cc(COc2cccc(C(C)=O)c2)on1 (configuration not stated)	-96*
CCOc1cc2nc3c4ccccc4n(C)c3nc2cc1OCC	-62*
C#CCOCCOCCOCCNc1nc(N2CCN(C(=O)CCCCCCCCCCNC(=O)Cn3cc(C[C@@H](C)O)nn3)CC2)nc(N2CCN(C(=O)CCCCCCCCCCNC(=O)[C@H](CCCN=C(N)N)n3cc(C[C@@H](C)CC)nn3)CC2)n1	-85*
COc1ccc(N2CCN(c3nc4ccccn4c(=O)c3C=O)CC2)cc1	-68*
COC(=O)c1ccc(C(=O)N=c2sccn2C)cc1	-148*
Fc1ccc(-n2nnc(-c3cccnc3)n2)cc1	-89*
CC/C(=N\Nc1ccccc1[N+](=O)[O-])c1ccc(O)cc1	-90*
COc1ccccc1-c1cc(C(=O)NC2CCCC2)no1	-98*
O=C(Nc1ccccc1Cl)c1ccn[nH]1	-90*
O=C(Nc1cnccn1)Nc1ccc(Cl)cc1Cl	-62*
CCCCc1c(C)nc2cc(-c3ccco3)[nH]n2c1=O	-68*
Cc1cccc(NC(=O)c2n[nH]c([N+](=O)[O-])c2Br)c1C	-62*
Cc1c(C(=O)Nc2nc3ccccc3[nH]2)oc2c(Cl)cccc12	-136*
C/C(=N\Nc1ccccn1)c1ccc(N2CCOCC2)cc1	-156*
Cc1sc(=NC(=O)c2ccco2)n(C)c1-c1ccc(F)cc1	-113*
Cc1cc(C)nc(Sc2ncnc3c2oc2ccccc23)n1	-64*
CCOC(=O)CN1C(=O)S/C(=C/C=C/c2ccc(N(C)C)cc2)C1=O	-165*
CCOc1ccc(C(=O)Nc2ccccc2C(=O)O)cc1	-89*
CC(C)c1ccc(/C=C(\c2nc3ccccc3[nH]2)S(=O)(=O)c2ccccc2)cc1	-81*
Cc1ccc2nc(SCC(=O)Nc3ccc4sc(C)nc4c3)c(C#N)cc2c1	-129*
NC(=S)N/N=C/c1cccc(O)c1O	-94*
O=c1cc(-c2ccccc2Cl)oc2c(Br)ccc(O)c12	-130*
SMILES	aSyn UTR act
Cn1nnnc1SCC(=O)Nc1ccc2c(c1)OCCO2	-86*
O=C(Cc1ccc(Cl)cc1)Nc1ccc(-c2cc3ccccc3oc2=O)c(Cl)c1	96
COc1ccc2nc(NC(=O)CSc3nc(SC)ns3)sc2c1	-110*
O=C(/C=C/c1ccco1)Nc1ccc(C(=O)N2CCOCC2)cc1	-75*
CCOc1ccc(/C=C/C(=O)CCC(=O)O)cc1	-79*
Cc1ccc2nc3ccc(N4CCCC4)nn3c(=O)c2c1	-163*
O=C(/C=C/c1c(F)cccc1Cl)c1ccc(O)cc1	-115*
C/C(=N\NC(=O)c1ccc(C)cc1)c1c(C)[nH]n(-c2ccccc2)c1=O	67
COc1ccccc1C(=O)Nc1ccc(NC(=O)c2ccco2)cn1	-80*
N=c1c2c(-c3ccccc3)c(-c3ccccc3)n(Cc3ccccc3)c2ncn1CCO	61
CC(C)C[C@@H](CSc1ccc(Br)cc1)N1CCN(CC(C)C)CCC1=O	-148*
CCOC(=O)C(C)/C(C)=N/NC(=O)c1cc2ccccc2cc1O (configuration not stated)	62
COc1ccc(CNc2ccc3c(c2)CCC3)cc1Br	-105*
COc1ccc(/C=N/NC(=O)c2cc3c(OC)ccc(OC)c3[nH]2)cc1O	68
CCOc1ccccc1NC(=O)Nc1ccc(Cl)cc1	-78*
COc1ccc2occ(C(=O)c3ccccc3)c2c1	-133*
CC(C)(C)C(=O)Nc1sc2c(c1C#N)CCCCC2	-78*
O=C(CCN1C(=O)/C(=C/c2ccc(F)cc2)SC1=S)NC1C=CS(=O)(=O)C1 (configuration not stated)	-73*
Cc1ccc(COc2ccc(/C=N/O)cc2)cc1	-131*
CN(C)c1ccc(NC(=O)C2C3C=CC(C3)C2C(=O)O)cc1 (configuration not stated)	-73*
COc1ccccc1NC(=O)c1cc2ccc(O)cc2o/c1=N\O	-97*
CCCCc1ccc(NC(=O)OC)cc1	-79*
O=C(Nc1sc2c(c1C(=O)NCc1ccco1)CCCC2)c1ccc2c(c1)OCO2	-187*
CC(C)C(=O)Nc1cccc(NC(=S)NC(=O)c2ccc3c(c2)OCO3)c1	-158*
N#CC(c1cccc(Cl)c1)c1ccc2c(C(F)(F)F)cc(C(F)(F)F)nc2n1 (configuration not stated)	97
SMILES	aSyn UTR act
COc1ccnc(N2CCN(c3ccccc3)CC2)c1C#N	-80*
c1ccc(Sc2ccccc2CN2CCCC2)cc1	85
CCOc1cc(/C=N\NC(N)=O)cc(Br)c1OC(C)C	62
CCOc1cc2nc(-c3ccc(OC)c(OC)c3)nc(NCCCN3CCOCC3)c2cc1OC	-65*
N#CC(C(=O)C12CC3CC(CC(C3)C1)C2)c1nc2ccccc2[nH]1 (configuration not stated)	-74*
Fc1cccc2sc(N3CCCC3)nc12	-79*
CN(C)Cc1c(-c2ccc(Cl)cc2)nc2ccccn12	-151*
COc1ccc(NC(=O)CN2CCC(C)CC2)c([N+](=O)[O-])c1	-68*
Cc1cc(=O)[nH]c(N/N=C/c2ccccc2Cl)n1	-76*
COc1ccc(/C(N)=N/OC(=O)Cc2cccs2)cc1	-129*
Cc1ccc2nc(NC(=O)c3ccc4c(c3)OCO4)sc2c1	-130*
COc1ccc(C(=O)NC(=S)Nc2ccccc2F)cc1	-199*
OC1CCC(NC(=S)Nc2ccc(SC(F)F)cc2)CC1 (configuration not stated)	-126*
O=C(Nc1ccccc1)c1ccc2snnc2c1	-79*
COc1ccc(NC(=O)c2cc3cc(OC)ccc3oc2=N)cc1	-63*
COc1cccc(NC(=O)C2Cc3ccccc3CN2C(=O)c2ccco2)c1 (configuration not stated)	-94*
O=C(Nc1ccc(-c2nc3cccnc3s2)cc1)C1CCCO1 (configuration not stated)	87
COc1ccc(C(=O)Nc2nc(C)c(C)s2)cc1OC	-142*
O=C(/C=C/c1ccccc1Cl)c1ccc[nH]1	-343*
CCOC(=O)c1cc2c(nc1N)CC(C)(CC)OC2 (configuration not stated)	-101*
Cc1cc(=O)[nH]c(N=N/C(=N/Nc2ccccc2C)c2ccccc2)n1	82
CC(=O)c1cccc(NC(=O)/C=C/c2ccc([N+](=O)[O-])s2)c1	-326*
CCCC(=O)Nc1ccc(NC(=O)c2cc3ccccc3o2)c(OC)c1	-222*
Cc1ccc(C(=O)N/C(=C\c2ccccc2)C(=O)OCc2ccccc2)cc1	-122*
CCCCOC(=O)Nc1ccc2c(C)cc(=O)oc2c1	-145*
SMILES	aSyn UTR act
CC(=O)O/N=C(\N)c1ccc(-c2csnn2)cc1	-128*
COC(c1ccccc1)c1nnc(CCC(=O)N(C)Cc2cccc(-n3cccn3)c2)o1 (configuration not stated)	-72*
COc1cccc(/C=C2\CCC(C3CCCC3)C2=O)c1OC (configuration not stated)	-163*
COc1cc(OC)cc(C(=O)Oc2ccc(/C=N/Nc3nc4ccccc4s3)cc2OC)c1	-513*
c1ccc2oc(SCc3nc4ccccc4s3)nc2c1	-149*
Cc1ccc2oc(C(=O)NCC(c3ccco3)N(C)C)c(C)c2c1 (configuration not stated)	-73*
CCc1c(C)nc(Nc2nc(C)c3cc(OC)ccc3n2)[nH]c1=O	-102*
N/C(=N\OC(=O)COc1ccccc1)c1ccncc1	-82*
COc1ccc(-c2noc(Cc3ccccc3OC)n2)cc1	-64*
COc1cc(/C=C2\SC(=S)N(CCC(=O)N3CCCCC3)C2=O)cc(OC)c1OC	-95*
CC(=O)Oc1ccc2occ(C(=O)c3cccs3)c2c1	-175*
CCOC(=O)c1ccc(NC(=O)c2cc3c(s2)CCC3)cc1	-154*
N#Cc1c(-c2ccccc2)ccnc1Oc1ccccc1	-75*
Cc1ccccc1-c1nc(-c2cccnc2)no1	-227*
